Key:
Format in all cases: functional
[1] = target: Solute carrier family 2, facilitated glucose transporter member 1 (Homo sapiens) (UniProt P11166); test: ST_JUDE_LEISH: Cytotoxicity at 2uM final concentration against transgenic Leishmania Mexicana promastigotes LmGLUT1 that are glucose transport deficient and complemented with the human glucose transporter GLUT1. Activity is measured by DNA content using SYBR green in vitro
[2] = target: Hexose transporter 1 (Plasmodium falciparum) (UniProt O97467); test: ST_JUDE_LEISH: Cytotoxicity at 2uM final concentration against transgenic Leishmania Mexicana promastigotes LmPfHT that are glucose transport deficient and complemented with the Plasmodium falciparum hexose transporter. Activity is measured by DNA content using SYBR green in vitro
[3] = target: Glucose transporter (Leishmania mexicana) (UniProt O61059); test: ST_JUDE_LEISH: Cytotoxicity at 2uM final concentration against transgenic Leishmania Mexicana promastigotes LmGT2 that are glucose transport deficient and complemented with the L. Mexicana glucose transporter 2. Activity is measured by DNA content using SYBR green in vitro

Chain of Solute carrier family 2, facilitated glucose transporter member 1 (Homo sapiens) (P11166 whole entry): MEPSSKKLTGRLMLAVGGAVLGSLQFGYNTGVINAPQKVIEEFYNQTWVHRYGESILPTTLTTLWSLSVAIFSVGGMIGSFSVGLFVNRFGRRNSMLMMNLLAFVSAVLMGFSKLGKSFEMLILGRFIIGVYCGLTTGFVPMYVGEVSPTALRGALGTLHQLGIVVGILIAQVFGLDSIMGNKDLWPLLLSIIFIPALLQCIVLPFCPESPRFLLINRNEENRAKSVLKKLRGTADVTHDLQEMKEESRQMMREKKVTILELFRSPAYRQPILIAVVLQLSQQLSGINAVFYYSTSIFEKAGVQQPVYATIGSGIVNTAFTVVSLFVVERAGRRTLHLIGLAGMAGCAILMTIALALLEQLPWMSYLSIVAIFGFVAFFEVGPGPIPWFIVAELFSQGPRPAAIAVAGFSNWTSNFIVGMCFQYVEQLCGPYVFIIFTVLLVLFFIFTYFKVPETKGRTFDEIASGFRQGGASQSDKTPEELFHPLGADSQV

Structure (SMILES)	inhibition [1] [%]	inhibition [2] [%]	inhibition [3] [%]
O=C(N[C@@H](CC1CCCCC1)C(=O)NC1CCCCC1)c1ccc(O)c(-c2cccc(C(F)(F)F)c2)c1	-2.73	-1.15	-3.33
O=S(=O)(Nc1cccc(CCN2CCC(N3CCCCC3)CC2)c1)c1ccc(Oc2ccccc2)nc1	3.37	4.85	5.38
CCCCCc1ccc(NC(=O)Nc2ccc(Cn3ncc(N4CCCNCC4)c(Cl)c3=O)cc2)cc1	-1.1	-1.27	0.47
C[C@@H](Nc1nc(NCc2ccccc2)c2sccc2n1)c1ccccc1	24	22.3	8.39
CC(C)COc1ccc(Cl)cc1Cc1ccc(-c2nc3cnc4ccccc4c3[nH]2)o1	3.89	2.77	2
Cn1c(=N)n(CC(=O)N2CCc3ccc(Cl)cc3C2Cc2ccc(Cl)c(Cl)c2)c2ccccc21 (centres undefined)	0.36	1.29	5.67
CNC(=O)c1cnc(Nc2ccc(OCC(O)CN(C)C)cc2)nc1Nc1cccc([N+](=O)[O-])c1 (centres undefined)	3.44	3.59	3.56
COc1ccc2nccc([C@@H](O)CN3CCC(NCc4cc5cccc6c5n(c4=O)CCC6)CC3)c2c1	2.12	2.16	2.27
CO/C(=C\C=C\c1cc2cc(Cl)c(Cl)cc2[nH]1)C(=O)NCCCN1CCN(Cc2ccccc2)CC1	2.32	0.91	2.11
Cc1ccccc1Nc1nc(NCCc2ccccc2)nc2ccccc12	49.2	37.4	18.3
O=C(O)c1cccnc1Sc1ccc(Cl)cc1	-0.75	-0.76	-0.47
O=C(N/C(=C/c1cccc([N+](=O)[O-])c1)c1nc2ccccc2[nH]1)c1cccc(Br)c1	2.64	1.64	-0.27
COc1ccc(C=NN=c2cc[nH]c3ccccc23)c2ccccc12	2.52	7.49	5.88
C=CCc1cc(Br)ccc1OCCCON1C(N)=NC(N)=NC1(C)C	19.1	27.3	17.7
FC(F)(F)c1ccc2[nH]c(-c3cccc(-c4cccc(CNCCN5CCNCC5)c4)c3)nc2c1	-0.06	3.11	1.99
NC(=O)c1cccc(CN2Cc3ccccc3OC3(CCN(Cc4c[nH]c5cnccc45)CC3)C2)c1	0.63	1.28	0.09
Cc1ccc(Cc2c(N)nc3nc(N)nc(N)c3c2C)cc1	4.96	8.67	6.55
N=C(N)NC(=O)Nc1cc(Cl)c(F)c(Cl)c1	3.91	4.24	0.63
Cc1[nH]c2ccc(O)cc2c1C1CCN(CCCCCNC(=O)/C=C/c2ccc(Cl)c(Cl)c2)CC1	0.59	0.7	0.96
Cc1ccc(NC(=O)c2nc(N3CCN(c4ccncc4)CC3)ccc2Cl)cc1F	13.1	7.01	5.57
Cc1ccc(NC(=S)N2CCCN(CCCCCNC(=O)/C=C/c3ccc(Cl)c(Cl)c3)CC2)cc1Cl	-0.25	-1.02	0.36
CC(C)OC(=O)c1ccc(NC(=O)N[C@@H](Cc2ccc(O)cc2)C(=O)NC2CCC(CCN3C4CCC3c3ccccc34)CC2)cc1 (some centres undefined)	3.08	2.7	2.46
CCN1CCCC(CNC(=O)/C(=C/C=C/c2cc3cc(Cl)c(Cl)cc3[nH]2)OC)C1 (centres undefined)	-0.41	1.17	1.2
COc1ccc(NC(=O)N2CCN(CCCCCNC(=O)/C=C/c3ccc(C(F)(F)F)cc3)CC2)cc1Cl	2.21	1.82	1.35

Structure (SMILES)	inhibition [1] [%]	inhibition [2] [%]	inhibition [3] [%]
CC(=O)Nc1cc(C(=O)Nc2cccc(-c3cccc(-c4nc5cc(C(F)(F)F)ccc5[nH]4)c3)c2)ccc1C	7.57	6.52	1.84
NC(=O)c1ccc(C(=O)Nc2cccc(-c3ccc(-c4nc5cc(C(F)(F)F)ccc5[nH]4)cc3)c2)cc1	-2.41	-0.2	-2.73
COc1ccc(C)c(Nc2ccnc(Nc3ccc(-c4cnc[nH]4)cc3)n2)c1	2.85	2.37	3.29
Cc1ccccc1OCCCc1c(C)nc(N)nc1N	3.68	9.06	0.82
Cc1ccccc1C1CCN(C2CCC(NC(=O)/C=C/c3cc(C(F)(F)F)ccc3F)CC2)CC1 (centres undefined)	2.67	2.98	3.34
N=C(N)c1cc(Br)cc(NC(=O)Nc2cc(Br)cc(C(=N)N)c2)c1	2.46	2.44	3.14
O=C(NCc1cccc(OC(F)(F)F)c1)c1cnc2c(c1)nc(-c1c[nH]c(-c3ccccc3)n1)n2CCc1c[nH]cn1	2.3	2.34	-2.01
Cc1cc(=O)c(-c2ccc(Oc3cccc(Cl)c3)cc2)c(C)[nH]1	6.01	5.62	2.24
CCCCCCCc1c(C)nc2cccc(OC)c2c1O	47.3	59.4	33.9
CC1SC(=S)NC1C(=O)O (centres undefined)	-1.93	0.57	0.24
Cc1ccc(C)c2sc(N(CCCn3ccnc3)C(=O)C=Cc3cccs3)nc12	1.74	2.3	-1.56
O=C(NCCCCCN1CCC(c2c[nH]c3ccccc23)CC1)Nc1ccc(Cl)c(Cl)c1	-1	-1.05	1.89
O=C(Nc1ccc(CN2CCOCC2)cc1)c1ccc(-c2ccc(Cl)cc2)o1	-0.08	-0.82	-4.75
Cc1cc(NCCCN2CCCC2=O)n2c(nc3ccccc32)c1C#N	0.96	3.33	2.22
O=S(=O)(Nc1cc2c(cc1O)CCN(C1CCC1)CC2)c1ccc(Oc2ccc(F)cc2)cc1	2.05	1.02	0.51
Cc1ccc(S(=O)(=O)N2CCN(C(=O)c3cc(-c4cccs4)n[nH]3)CC2)c(C)c1	2.83	2.34	-0.33
COc1ccc(NCCCNc2ccnc3ccccc23)cc1	5.01	4.48	1.73
O=C(Nc1ccc(S(=O)(=O)N2CCOCC2)cc1)c1cc(-c2cc(Cl)ccc2O)n[nH]1	0.98	0.88	0.85
CC(C)CCN1CCCN(Cc2cccc(NC(=O)c3ccc(-c4ccccc4)cc3)c2)CC1	2.17	0.14	-0.09
COc1ccc(Nc2nccc(N3CCC(NC(=O)c4cccc(NC(C)=O)c4)C3)n2)cc1 (centres undefined)	0.39	0.61	1.86
Cc1cccc2nc(-c3cccc(-c4cccc(NC(=O)c5ccc(=O)[nH]n5)c4)c3)[nH]c12	5.27	1.34	2.2
COc1ccc2nccc([C@@H](O)CN3CCC(NC(=O)c4ccc(Cl)c(Cl)c4)CC3)c2c1	25.5	41.7	18.8
COc1ccc2ncc(F)c(CCN3CC(O)C(CNCc4ccccc4)C3)c2n1 (centres undefined)	7.65	5.1	4.78
Clc1ccc2c(NCc3ccccn3)ccnc2c1	9.87	10.9	4.77

— ChEMBL document CHEMBL3433997, “St. Jude Leishmania screening dataset” (2016)
